The list is not random: actives were taken first. Their share in the collection is about 3.8%.
ELG1 DNA repair: qHTS screen for small molecules that inhibit ELG1-dependent DNA repair in human embryonic kidney (HEK293T) cells expressing luciferase-tagged ELG1. HEK293T ELG1-luciferase reporter, luminescence, 16 h; DNA damage induced by 5-fluorouridine. Potency, µM (series often up to 46.1 µM), actives largely listed as inhibitors. hit rate 2.3% among 330,000. AID 504467, 2011; note: nearly all actives have a fitted effect of over 55% in size
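Cells (2,000 per well) received 5-fluorouridine plus test compound or DMSO and were incubated 16 hr at 37 °C, 5% CO2. Luciferase activity was read by luminescence 30 min after ONE-Glo addition; signal suppression marked inhibition of damage-induced ELG1 function.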
A549 viability: Nrf2 qHTS screen for inhibitors: counterscreen for cytotoxicity; A549 ARE-Fluc cells, CellTiter-Fluor viability, 18-24 h; Potency, µM (titrated, usually from 46 µM), hits mostly inhibitors; hit rate 0.16% among 390,000
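Cytotoxicity counterscreen: CellTiter-Fluor fluorescence was measured in A549 ARE_Fluc cells after 18-24 h of compound exposure in a concentration series. The subsequent BugLite luminescent read reports ARE-luciferase activity.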
mIDH1 inhibitor: qHTS for Inhibitors of mutant isocitrate dehydrogenase 1 (IDH1): qHTS; AID 602179, 2012; hit rate 0.093% among 390,000; IDH1-R132H enzyme, NADPH consumption, diaphorase/resazurin fluorescence; Potency, µM (series often up to 76.6 µM), most hits filed as inhibitors; Isocitrate dehydrogenase [NADP] cytoplasmic (Homo sapiens), O75874; note: nearly all actives have a fitted effect of over 65% in size
Target sequence (O75874 whole entry R132H, stated change not applied): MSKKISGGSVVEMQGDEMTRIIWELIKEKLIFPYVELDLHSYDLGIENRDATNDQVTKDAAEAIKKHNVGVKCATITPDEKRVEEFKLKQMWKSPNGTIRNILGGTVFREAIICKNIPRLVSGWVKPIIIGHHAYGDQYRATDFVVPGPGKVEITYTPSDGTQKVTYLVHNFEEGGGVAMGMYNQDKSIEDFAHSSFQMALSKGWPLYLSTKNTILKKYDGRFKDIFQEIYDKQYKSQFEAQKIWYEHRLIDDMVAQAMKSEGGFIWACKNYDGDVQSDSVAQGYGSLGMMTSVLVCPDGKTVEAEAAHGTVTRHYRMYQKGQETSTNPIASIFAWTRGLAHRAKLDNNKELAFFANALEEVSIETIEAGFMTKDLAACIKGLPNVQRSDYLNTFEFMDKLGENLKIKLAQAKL
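IDH1-R132H (0.5 ug/mL dispensed) in pH 7.5 Tris buffer was preincubated 30 min with compound, then given a substrate mix of 0.016 mM NADPH and 2 mM alpha-KG for 80 min at room temperature; remaining NADPH was read by diaphorase/resazurin fluorescence.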
Nrf2 ARE act: qHTS of Nrf2 Activators; hit rate 0.31% among 410,000; Potency, µM (titrated, usually from 46.1 µM), most hits filed as activators; AREc32 ARE-luciferase reporter (MCF7-derived line), luminescence, 24 h; AID 624171, 2012; note: nearly all actives have a fitted effect of over 65% in size
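ARE-driven firefly luciferase activity in AREc32 cells measured after a 24 hr compound exposure at 37 deg C, using Steady-Glo reagent and a 30 min room-temperature hold.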
Nrf2 block: Nrf2 qHTS screen for inhibitors | A549 ARE-Fluc reporter, luciferase luminescence, 18-24 h | Potency, µM (titrated, usually from 46 µM), actives largely listed as inhibitors | hit rate 2.1% among 360,000 | AID 504444, 2011; note: nearly all actives have a fitted effect of over 60% in size
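A549 ARE_Fluc cells, 5000/well, 5% FBS OPTI-MEM; compounds in dose-response, 18-24 h at 37 °C/5% CO2; CellTiter-Fluor viability read (Ex 405/Em 525), then BugLite luciferase luminescence = Nrf2 activity.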
Each line names hits and unclear results; the compound was inactive in the other large screens. Calls come from the whole dose curve; as a rule, active = well fitted curve in the direction sought with a large enough effect; inconclusive = small, poorly fitted or top-dose-only effect, or another doubt; inactive = no such curve, though single readings can be large; an effect the other way counts as inactive or inconclusive.

CCOc1ccc(C2c3c(ncn(-c4ccccc4)c3=N)Oc3ccc4ccccc4c32)cc1OCC (stereo not drawn)	A549 viability 21µM, Nrf2 block 16µM (no result: ELG1 DNA repair, mIDH1 inhibitor, Nrf2 ARE act)
CN(C)S(=O)(=O)c1ccc(C(=O)Nc2ccc(F)cc2F)cc1	Nrf2 block inconclusive
Cc1ccccc1Cn1ccc(NC(=O)c2cnn3c(C(F)(F)F)cc(-c4ccco4)nc23)n1	ELG1 DNA repair 7.94µM, Nrf2 block inconclusive
CCN(CC(=O)NC1CCS(=O)(=O)C1)S(=O)(=O)c1ccccc1Cl (stereo not drawn)	none
Cc1ccccc1NC(=O)Cc1nc(COC(=O)c2cccc(O)c2)cs1	none
COc1ccc(CCNC(=S)N2CCC(Cc3ccccc3)CC2)cc1OC	ELG1 DNA repair 9.2µM, Nrf2 block inconclusive
CCC(C)NC(=O)c1c(-c2ccccc2)c(-c2ccccc2)nn(C)c1=O (stereo not drawn)	none (no result: ELG1 DNA repair)
COc1ccc(S(=O)(=O)N2CCOCC2)cc1NC(=O)c1cc2c(s1)CCCC2	ELG1 DNA repair 16µM
O=C(Cc1ccccc1)N/N=C/c1cccs1	none
COc1ccc([N+](=O)[O-])cc1NC(=O)C(C)N(C)Cc1cccc(OC)c1OC (stereo not drawn)	ELG1 DNA repair 9.2µM, Nrf2 block inconclusive
O=S(=O)(c1ccc(NC(=S)NCc2cccnc2)cc1)N1CCCCC1	ELG1 DNA repair inconclusive, Nrf2 block 23µM
CC1Sc2ccc(S(=O)(=O)N3CCC(C(=O)NCCc4ccccc4)CC3)cc2NC1=O (stereo not drawn)	none
Brc1ccc(/C=N/Nc2ccccn2)cc1	ELG1 DNA repair inconclusive, Nrf2 ARE act 13µM, Nrf2 block inconclusive
COc1cc(Br)cc(/C=C/c2ccc3cccc(O)c3n2)c1O	ELG1 DNA repair 7.3µM, Nrf2 ARE act inconclusive
COCCn1cnc2c(c1=O)c1nc3ccccc3nc1n2/N=C/c1ccc(OC)c(OC)c1	ELG1 DNA repair 5.8µM
COc1ccc(OCCCn2c(CCNC(=O)C3CCCCC3)nc3ccccc32)cc1	Nrf2 block inconclusive (no result: ELG1 DNA repair, mIDH1 inhibitor, Nrf2 ARE act)
Cn1c(=O)n(C)c2cc([N+](=O)[O-])c(N3CCN(S(=O)(=O)c4ccccc4)CC3)cc21	ELG1 DNA repair 12µM, Nrf2 block inconclusive
CCOCCCn1c(SCC(=O)Nc2ccccc2Cl)nc2c(oc3ccccc32)c1=O	none (no result: ELG1 DNA repair)
O=C(O)C1=C(C(=O)O)C2C=CC1C2	none (no result: ELG1 DNA repair)
Fc1ccc2c(c1)/C(=N/Nc1ccccn1)CCS2	Nrf2 ARE act 11µM
Cc1oc2c(c(C)cc3oc(=O)c(CC(=O)NCCc4ccccc4)c(C)c32)c1C	none (no result: ELG1 DNA repair)
Cn1c(SCCN2CCOCC2)nc2sc3c(c2c1=O)CCCC3	ELG1 DNA repair inconclusive
Cc1cc(C)n(-c2ccc(C(=O)Nc3cccc(S(=O)(=O)N(C)C)c3)cc2)n1	ELG1 DNA repair 9.2µM, Nrf2 block 18µM
COC(=O)c1ccccc1NC(=O)COc1ccccc1[N+](=O)[O-]	ELG1 DNA repair inconclusive, Nrf2 ARE act 5µM, Nrf2 block inconclusive
CCC(C)NC(=O)CCc1c(C)nc2cc(-c3ccc(OC)cc3OC)nn2c1C (stereo not drawn)	none (no result: ELG1 DNA repair)
O=C(Nc1cccc(NC(=O)c2ccco2)c1)c1ccc([N+](=O)[O-])cc1	ELG1 DNA repair 12µM
CCn1c(COc2ccc(Cl)cc2)nnc1SCc1ccc(C#N)cc1	ELG1 DNA repair inconclusive, Nrf2 block inconclusive
COC(=O)c1cc(C)[nH]c2c(C)cc3nc4ccccc4c3c12	ELG1 DNA repair 18µM
Cc1csc2ncc(C(=O)NCc3ccco3)c(=O)n12	Nrf2 ARE act 11µM
CC(C)(C)OC(=O)CC(=O)NNC(=O)c1nc2ccccc2[nH]1	none (no result: ELG1 DNA repair, mIDH1 inhibitor, Nrf2 ARE act)
Cc1cccc(C)c1OCCCn1c(CCNC(=O)C2CCCCC2)nc2ccccc21	A549 viability inconclusive, Nrf2 block inconclusive (no result: ELG1 DNA repair)
CCN(CC)CCOc1ccc(Br)cc1	none
